Most compounds without a hit are left out; they make up all but 2.4% or so of the library.
Pol iota inh – qHTS for Inhibitors of Polymerase Iota; 1% of 390,000 active; DNA polymerase iota (Homo sapiens), Q9UNA4; Potency, µM (doses to about 115 µM), without a hit: at the highest dose activity, negative = inhibition, usual class: inhibitors; Pol iota fluorescent replication assay, 10 min
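Fluorescent replication assay read twice, at 0 min and 10 min after adding 50 nM (final) substrate. Enzyme (10 nM) and compounds were first incubated 15 min at room temperature; enzyme-free buffer wells were negative controls.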
POLB inh – qHTS Assay for Inhibitors of DNA Polymerase Beta; P06746; Pol beta primer extension/strand displacement, fluorescence kinetic; Potency, µM (series often up to 114 µM), inactives show at the top dose activity change, negative = inhibition, most hits filed as inhibitors; 1.3% of 340,000 active; AID 485314, 2010; note: % is set by controls: 0 for no effect and ±100 for the full control effect
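Preincubation: enzyme (10 nM) with compound, 15 min, RT. Reaction: substrate added to 50 nM final. Reads: 0 and 10 min. Analysis: normalized, Hill fit.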
Pol kappa inh-1 – qHTS for Inhibitors of Polymerase Kappa | DNA polymerase kappa (Homo sapiens), Q9UBT6 | purified Pol kappa, fluorescent DNA synthesis assay, 10 min | Potency, µM (highest dose often 107 µM), for the others: at the top dose activity, negative = inhibition, actives largely listed as inhibitors | 0.53% of 400,000 active | AID 588579, 2011; note: % is set by controls: 0 for no effect and ±100 for the full control effect
Target sequence (Q9UBT6 whole entry, looked up): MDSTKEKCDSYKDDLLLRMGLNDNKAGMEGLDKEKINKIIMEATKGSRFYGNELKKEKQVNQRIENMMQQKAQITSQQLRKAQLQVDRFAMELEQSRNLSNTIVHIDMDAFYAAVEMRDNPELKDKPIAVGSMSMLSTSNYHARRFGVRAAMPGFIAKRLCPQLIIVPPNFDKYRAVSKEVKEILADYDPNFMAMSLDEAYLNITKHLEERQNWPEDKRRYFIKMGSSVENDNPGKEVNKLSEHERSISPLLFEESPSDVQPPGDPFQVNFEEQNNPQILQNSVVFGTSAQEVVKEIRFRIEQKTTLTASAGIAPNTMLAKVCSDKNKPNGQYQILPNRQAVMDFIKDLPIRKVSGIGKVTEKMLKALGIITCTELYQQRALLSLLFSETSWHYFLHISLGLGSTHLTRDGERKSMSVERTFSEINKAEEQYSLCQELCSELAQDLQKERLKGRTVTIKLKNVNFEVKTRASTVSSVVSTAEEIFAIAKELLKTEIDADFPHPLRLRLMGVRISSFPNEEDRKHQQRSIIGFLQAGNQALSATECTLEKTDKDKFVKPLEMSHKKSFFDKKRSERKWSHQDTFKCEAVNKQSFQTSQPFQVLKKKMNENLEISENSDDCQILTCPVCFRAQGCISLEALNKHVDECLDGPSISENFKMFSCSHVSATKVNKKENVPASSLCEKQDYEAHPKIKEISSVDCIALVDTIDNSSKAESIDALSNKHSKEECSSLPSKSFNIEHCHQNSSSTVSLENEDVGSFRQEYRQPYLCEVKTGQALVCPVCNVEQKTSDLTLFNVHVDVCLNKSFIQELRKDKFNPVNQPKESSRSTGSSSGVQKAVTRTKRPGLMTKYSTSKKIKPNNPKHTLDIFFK
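Inhibition of 10 nM Pol kappa is measured by a fluorescent read-out at 0 and 10 min following addition of 50 nM substrate (final), with a 15-min room-temperature compound preincubation.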
Pol eta inh-1 – qHTS for Inhibitors of Polymerase Eta | DNA polymerase eta (Homo sapiens), Q9Y253 | recombinant Pol eta, fluorescent DNA replication assay | Potency, µM (titrated, usually from 114 µM), without a hit: top-dose activity change, negative = inhibition, hits mostly inhibitors | 1.2% of 390,000 active; note: % is set by controls: 0 for no effect and ±100 for the full control effect
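Pol eta at 10 nM preincubated with compounds 15 min at room temperature; reaction started with fluorescent substrate (50 nM final) and read kinetically at 0 and 10 min.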
WRN helicase inh – qHTS for Inhibitors of WRN Helicase. Bifunctional 3'-5' exonuclease/ATP-dependent helicase WRN (Homo sapiens), Q14191. WRN helicase unwinding, fluorescent forked duplex, kinetic. Potency, µM (doses to about 114 µM), without a hit: at the highest dose activity change, negative = inhibition, actives largely listed as inhibitors. 0.46% of 360,000 active; note: % is set by controls: 0 for no effect and ±100 for the full control effect; nearly all actives have a fitted effect of over 55% in size
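Fluorescence dequenching readout, ex 525 nm/em 598 nm, kinetic mode: forked duplex DNA (100 nM final) with adjacent fluorophore and quencher unwound by WRN (20 nM final) with 2 mM ATP. Compound preincubation 15 min, room temperature.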
FEN1 inh – qHTS Assay for the Inhibitors of Human Flap endonuclease 1 (FEN1) | 0.35% of 390,000 active | P39748 | Potency, µM (doses to about 114 µM), without a hit: at the top dose activity change, negative = inhibition, hits mostly inhibitors | Recombinant FEN1 flap cleavage, fluorescence, 15 min; note: % is set by controls: 0 for no effect and ±100 for the full control effect; nearly all actives have a fitted effect of over 65% in size
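FEN1 at 10 nM, compound pretreatment for 15 min (room temperature), 50 nM final substrate to initiate; endpoint reads at 0 and 15 min; DMSO-only plates used as vehicle background.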
POLI cherry-pick – qHTS for Inhibitors of Polymerase Iota: Confirmatory Assay for Cherry-picked Compounds; shares compounds with Pol kappa inh-1; Pol iota primer extension, TAMRA/BHQ fluorescence; Potency, µM, most hits filed as inhibitors; 77% of 1,500 active; AID 720496, 2013
Pol kappa inh-2 – qHTS for Inhibitors of Polymerase Kappa: Confirmatory Assay for Cherry-picked Compounds; shares compounds with Pol eta inh-1; purified Pol-kappa, fluorescent strand-displacement substrate; Potency, µM, usual class: inhibitors; 76% of 920 active
Pol eta inh-2 – qHTS for Inhibitors of Polymerase Eta: Confirmatory Assay for Cherry-picked Compounds | shares compounds with Pol eta inh-1 | Pol eta primer extension, TAMRA/BHQ fluorescence, 10 min | Potency, µM, most hits filed as inhibitors | 64% of 2,600 active | AID 720502, 2013
An asterisk follows results filed as active; [ ] = dose if it differs, or a comment. Calls come from the whole dose curve; as a rule, active = well fitted curve in the direction sought with a large enough effect; inconclusive = small, poorly fitted or top-dose-only effect, or another doubt; inactive = no such curve, though single readings can be large; an effect the other way counts as inactive or inconclusive. Potency is the fitted concentration of half-maximal effect.

For Cc1ccccc1NC(=O)CN1C(=O)S/C(=C\c2cccn2-c2cccc(C(=O)O)c2)C1=O the results were Pol iota inh inconclusive, POLB inh -87%, Pol kappa inh-1 25µM*, Pol eta inh-1 3.5µM*, WRN helicase inh inconclusive, FEN1 inh inconclusive, POLI cherry-pick 42* and Pol eta inh-2 48*.
For COc1cccc(-c2cncnc2NCc2cccc(C)c2)c1 the results were Pol kappa inh-1 -5%[60.1 µM].
For COc1ccc2oc(C(=O)Nc3ccc(N4CCOCC4)cc3)c(C)c2c1 the results were Pol iota inh inconclusive, Pol kappa inh-1 inconclusive, Pol eta inh-1 13µM*, WRN helicase inh inconclusive, FEN1 inh -4% and Pol eta inh-2 38*.
Screening Cc1c2ccccc2cc[n+]1CCCS(=O)(=O)[O-] returned Pol iota inh 64%, POLB inh -1%, Pol kappa inh-1 6%, Pol eta inh-1 -15%, WRN helicase inh -7% and FEN1 inh 7%.
NCCCN(Cc1ccc(Cl)cc1)c1ccc(Br)cn1 was read as Pol iota inh 11%, Pol kappa inh-1 -6% and FEN1 inh 10%.
`Cc1ccc(-n2c(C)nc3oc4ccccc4c(=O)c3c2=O)cc1` gave Pol iota inh inconclusive, POLB inh 40µM*, Pol kappa inh-1 inconclusive, Pol eta inh-1 79µM*, WRN helicase inh inconclusive, FEN1 inh -15%, POLI cherry-pick 24* and Pol eta inh-2 38*.
O=C(Cc1ccc(Cl)cc1)N/N=C/c1ccc(O)c(O)c1 was read as Pol eta inh-1 inconclusive and WRN helicase inh -19%.
`CCOC(=O)CN(C(=O)c1snc(C(N)=O)c1N)C(C(=O)NC1CCCCC1)c1ccc(F)cc1` (stereo unspecified) gave Pol iota inh inconclusive, POLB inh 20µM*, Pol kappa inh-1 79µM*, Pol eta inh-1 35µM*, WRN helicase inh 4%[11.6 µM], FEN1 inh -28%, POLI cherry-pick 42* and Pol eta inh-2 inconclusive.
Screening N#Cc1ccccc1S(=O)(=O)N1CCN(C(=O)c2cc3c(s2)CCC3)CC1 returned Pol iota inh inconclusive, Pol kappa inh-1 inconclusive, Pol eta inh-1 20µM*, WRN helicase inh -13%[11.6 µM], FEN1 inh -8%, POLI cherry-pick inconclusive, Pol kappa inh-2 inconclusive and Pol eta inh-2 inconclusive.
Screening O=C(O)C1CCCCC1C(=O)Nc1cccc(Br)c1 (stereo unspecified) returned Pol iota inh 45µM*, Pol kappa inh-1 inconclusive, Pol eta inh-1 13µM*, WRN helicase inh 50µM*, FEN1 inh -6%, POLI cherry-pick 75*, Pol kappa inh-2 19* and Pol eta inh-2 38*.
Screening COc1cccc(CCn2c(N)cc(=O)[nH]c2=S)c1OC returned Pol iota inh 39%, Pol kappa inh-1 5% and FEN1 inh 1%.
`Cc1ccc(S(=O)(=O)Oc2ccc(/C=C3\C(=N)N4N=C(S(C)(=O)=O)SC4=NC3=O)cc2)cc1` gave Pol iota inh 16µM*, POLB inh inconclusive, Pol kappa inh-1 -26%, Pol eta inh-1 20µM*, WRN helicase inh inconclusive, FEN1 inh inconclusive, POLI cherry-pick inconclusive and Pol eta inh-2 76*.
CCOc1ccc2noc3c2c1C(=O)c1ccccc1-3 was read as Pol iota inh 3%, POLB inh 17%, Pol kappa inh-1 14%, Pol eta inh-1 -15%, WRN helicase inh 3% and FEN1 inh -7%.
`Cc1cc(=O)[nH]c(N/N=C/c2ccc(OC(=O)c3ccco3)cc2)n1` gave Pol iota inh 14%, POLB inh -9%, Pol kappa inh-1 9%, Pol eta inh-1 50µM*, WRN helicase inh inconclusive, FEN1 inh -34% and POLI cherry-pick inconclusive.
For Cc1c(C(=O)NNC(=O)c2csc(N3CCOCC3)n2)oc2ccccc12 the results were Pol iota inh inconclusive, Pol kappa inh-1 1%, Pol eta inh-1 inconclusive, WRN helicase inh -4% and FEN1 inh -3%.
Screening C[n+]1c(/C=C/c2ccc(N)cc2)sc2ccccc21 returned Pol iota inh inconclusive, Pol kappa inh-1 -20% and FEN1 inh -20%.
Screening Cc1cc(C)cc(Nc2cc(C(=O)NC3CCCCC3)c3ccccc3n2)c1 returned Pol iota inh -2%, POLB inh 14%, Pol kappa inh-1 -7%, Pol eta inh-1 -28% and FEN1 inh 4%.
`Cc1ccc(NC(=O)CN2C(=O)COc3ccc(S(=O)(=O)N4CCCCCC4)cc32)c(C)c1` gave Pol iota inh 17%, POLB inh 7%, Pol kappa inh-1 -16%, Pol eta inh-1 -11% and FEN1 inh 18%.
Screening COc1ccc(CN(C(=O)/C=C/c2ccco2)C2CCS(=O)(=O)C2)cc1 (stereo unspecified) returned Pol iota inh 18µM*, POLB inh 20µM*, Pol kappa inh-1 inconclusive, Pol eta inh-1 50µM*, WRN helicase inh -29%[57.1 µM], FEN1 inh -23%, POLI cherry-pick 53* and Pol eta inh-2 85*.

Screens (PubChem BioAssay)
